Results: article PMC5540273 (PLoS ONE, 2017)

Assays:
Details in all cases: concentration: 1 μM, replicates: in singlicate; n = 1
MTOR = system: MTOR
MUSK = system: MUSK
MYLK2 = system: MYLK2
MYLK4 = system: MYLK4
MYLK = system: MYLK
MYO3A = system: MYO3A
MYO3B = system: MYO3B
NDR1 = system: T1, NDR1
T1 construct: gene STK38

NDR2 = system: NDR2
NEK10 = system: NEK10
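Further: KINOMEscan kinase panel screen.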

Row | SMILES | %Inh (MTOR) [%] | %Inh (MUSK) [%] | %Inh (MYLK2) [%] | %Inh (MYLK4) [%] | %Inh (MYLK) [%] | %Inh (MYO3A) [%] | %Inh (MYO3B) [%] | %Inh (NDR1) [%] | %Inh (NDR2) [%] | %Inh (NEK10) [%]
1 | COc1cccc(C(=O)Nc2cccc(Oc3ccc4nc(NC(=O)C5CC5)cn4n3)c2)c1 | 0 | 0 | 0 | 0 | 33 | 14 | 0 | 19 | 10 | 0
2 | Cc1ccc(S(=O)(=O)Nc2ccc(Nc3nccc(Nc4cccc5[nH]ncc45)n3)cc2)cc1 [GSK581271] | 5 | 12 | 17 | 50 | 0 | 9 | 0 | 0 | 0 | 3
3 | c1ccc(-c2n[nH]cc2Nc2ccnc3ccccc23)nc1 [GW694077] | 11 | 7 | 0 | 99.9 | 22 | 25 | 0 | 0 | 4 | 95.7
4 | FC(F)(F)c1ccc(/C=C/c2cncnc2Nc2ccc3[nH]c(Cc4ccccc4)nc3c2)cc1 [GW709199] | 28 | 15 | 2 | 25 | 15 | 0 | 30 | 21 | 0 | 0
5 | CCn1c(-c2nonc2N)nc2c(C#CC(C)(C)O)ncc(OCCCCN)c21.O=C(O)C(F)(F)F.O=C(O)C(F)(F)F [GSK507274] | 19 | 15 | 48 | 0 | 0 | 12 | 5 | 7 | 0 | 15
6 | CN(c1ccc(NC(=O)Nc2cc(C(F)(F)F)ccc2F)cc1)c1ccnc(Nc2ccc(S(N)(=O)=O)cc2)n1 [GW809893] | 0 | 95.3 | 65 | 16 | 0 | 50 | 37 | 27 | 11 | 0
7 | O=C(Nc1cccc(-c2nn3ccccc3c2-c2ccnc(Nc3cccc(C(F)(F)F)c3)n2)c1)c1c(F)cccc1F [GSK292658] | 0 | 10 | 0 | 0 | 0 | 0 | 0 | 0 | 0 | 0
8 | Cc1ccc(C(=O)Nc2ccc(Nc3ccnc4cc(-c5nccs5)ccc34)cc2O)cc1.Cl [GW494702] | 6 | 4 | 11 | 0 | 0 | 34 | 6 | 2 | 9 | 0
9 | Fc1ccc(-c2ncn(C3CCNCC3)c2-c2ccnc(Oc3ccc(-c4ccccc4)cc3)n2)cc1 [SB-245391] | 0 | 40 | 0 | 21 | 16 | 24 | 17 | 31 | 13 | 0
10 | O=C(Nc1ccccc1F)NC1CCN(c2ccnc(Nc3ccc(F)cc3)n2)CC1 [GSK1379800] | 17 | 3 | 16 | 10 | 8 | 37 | 0 | 7 | 0 | 5
